From PubChem BioAssay (NCATS)
Inconclusive results are not listed. A call without a number means that no potency is given here. Calls of active or inactive are those of the source. The call rests on the fitted dose curve; in most records, active means well fitted inhibition curve with a large enough effect; inconclusive means small, poorly fitted or top-dose-only effect; inactive means flat fitted curve, though single readings scatter.

Tests used:
Assay in all cases: qHTS profiling for inhibitors of Plasmodium falciparum proliferation (AID 504749); further: nearly all actives have a fitted effect of over 60% in size
Details in all cases: P. falciparum in erythrocytes, SYBR Green DNA, 72 h; series mostly up to 28.7 µM
3D7 = test system: 3D7
In short: (§1)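 Parasite proliferation within erythrocytes, 72 h exposure. Endpoint: SYBR Green I fluorescence after overnight lysis at room temperature. Controls: 0.29 uM artemisinin, DMSO.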

7G8 = test system: 7G8
In short: as §1

AA1029 = test system: AA1029
In short: as §1

AS120 = test system: AS120
In short: as §1

ATS189 = test system: ATS189
In short: as §1

ATS95 = test system: ATS95
In short: as §1

C2A = test system: C2A
In short: as §1

CP185 = test system: CP185
In short: as §1

CP191 = test system: CP191
In short: as §1

CP192 = test system: CP192
In short: as §1
Potency means the concentration at half of the fitted maximal effect.

Row | SMILES | Potency (3D7) | Potency (7G8) | Potency (AA1029) | Potency (AS120) | Potency (ATS189) | Potency (ATS95) | Potency (C2A) | Potency (CP185) | Potency (CP191) | Potency (CP192)
1 | Cc1cc2nc3c(=O)[nH]c(=O)nc-3n(C[C@H](O)[C@H](O)[C@H](O)COP(=O)(O)OP(=O)(O)OC[C@H]3O[C@@H](n4cnc5c(N)ncnc54)[C@H](O)[C@@H]3O)c2cc1C | inactive | inactive | inactive | inactive | inactive | inactive | inactive | inactive | inactive | inactive
2 | CC/C=C\C/C=C\C/C=C\C/C=C\C/C=C\C/C=C\CCC(=O)O | inactive | 12600 nM (active) | inactive | inactive | inactive | inactive | inactive | inactive | inactive | inactive
3 | C=CC[C@@H]1/C=C(\C)C[C@H](C)C[C@H](OC)[C@H]2O[C@@](O)(C(=O)C(=O)N3CCCC[C@H]3C(=O)O[C@H](/C(C)=C/[C@@H]3CC[C@@H](O)[C@H](OC)C3)[C@H](C)[C@@H](O)CC1=O)[C@H](C)C[C@@H]2OC | 891 nM (active) | 1000 nM (active) | 2000 nM (active) | 1410 nM (active) | 1000 nM (active) | 2240 nM (active) | 251 nM (active) | 891 nM (active) | 1260 nM (active) | 3790 nM (active)
4 | CC1=CC(=O)NS(=O)(=O)O1 | inactive | inactive | inactive | inactive | inactive | inactive | inactive | inactive | inactive | inactive
5 | O=C1NCCN1c1ncc([N+](=O)[O-])s1 | inactive | inactive | inactive | inactive | inactive | inactive | inactive | inactive | inactive | inactive
6 | COC(=O)CC[C@H](N)C(=O)O | inactive | inactive | inactive | inactive | inactive | inactive | inactive | inactive | inactive | inactive
7 | COc1ccc(-c2noc(CC(=O)O)c2-c2ccc(OC)cc2)cc1 | inactive | inactive | inactive | inactive | inactive | inactive | inactive | inactive | inactive | inactive
8 | O[C@@H]([C@H](O)[C@H](O)CBr)[C@H](O)CBr | inactive | inactive | inactive | inactive | inactive | inactive | inactive | inactive | inactive | inactive
9 | CCCOc1cc(N)ccc1C(=O)OCCN(CC)CC | inactive | inactive | inactive | inactive | inactive | inactive | inactive | inactive | inactive | inactive
10 | CCCCCCCCCCCCCC(=O)OCC(COP(=O)([O-])OCC[N+](C)(C)C)OC(=O)CCCCCCCCCCCCC (stereo not given) | inactive | inactive | inactive | inactive | inactive | inactive | inactive | inactive | inactive | inactive
11 | NC(=O)C1c2ccccc2CCc2ccccc21 | inactive | inactive | inactive | inactive | inactive | inactive | inactive | inactive | inactive | inactive
12 | CC1=C(/C=C/C(C)=C/C=C/C(C)=C/C(=O)Oc2c(C)c(C)c3c(c2C)CC[C@@](C)(CCC[C@H](C)CCC[C@H](C)CCCC(C)C)O3)C(C)(C)CCC1 | inactive | inactive | inactive | inactive | inactive | inactive | inactive | inactive | inactive | inactive
13 | O=C(/C=C/c1cccc(F)c1)NC1CC1 | inactive | inactive | inactive | inactive | inactive | inactive | inactive | inactive | inactive | inactive
14 | CC(=O)Oc1cc(C(F)(F)F)ccc1C(=O)O | inactive | inactive | inactive | inactive | inactive | inactive | inactive | inactive | inactive | inactive
15 | CC(C)CCCC(C)NC(C)C (stereo not given) | inactive | inactive | inactive | inactive | inactive | inactive | inactive | inactive | inactive | inactive
16 | CC(C)[C@H](N)C(=O)OCC(CO)OCn1cnc2c(=O)[nH]c(N)nc21 (stereo not given in full) | inactive | inactive | inactive | inactive | inactive | inactive | inactive | inactive | inactive | inactive
17 | O=C(O)COc1ccccc1/C=N/NC(=O)c1ccncc1 | inactive | inactive | inactive | inactive | inactive | inactive | inactive | inactive | inactive | inactive
18 | C[C@H](O)CN(C)C | inactive | inactive | inactive | inactive | inactive | inactive | inactive | inactive | inactive | inactive
19 | CCOC(=S)SSC(=S)OCC | inactive | inactive | inactive | inactive | inactive | inactive | inactive | inactive | inactive | inactive
20 | C=C1C(CCl)(CCl)C2(Cl)C(Cl)C(Cl)C1(Cl)C2(Cl)Cl (stereo not given) | 1780 nM (active) | 282 nM (active) | 3160 nM (active) | 2000 nM (active) | 3160 nM (active) | 3160 nM (active) | 3160 nM (active) | 3160 nM (active) | 3160 nM (active) | 5360 nM (active)
21 | Cc1cc(C(=O)NCCc2ccc(S(=O)(=O)NC(=O)NN3CCCCCC3)cc2)no1 | inactive | inactive | inactive | inactive | inactive | inactive | inactive | inactive | inactive | inactive
22 | OB(O)O | inactive | inactive | inactive | inactive | inactive | inactive | inactive | inactive | inactive | inactive

Row | SMILES | Potency (3D7) | Potency (7G8) | Potency (AA1029) | Potency (AS120) | Potency (ATS189) | Potency (ATS95) | Potency (C2A) | Potency (CP185) | Potency (CP191) | Potency (CP192)
23 | CC1=CCC2CC1C2(C)C (stereo not given) | inactive | inactive | inactive | inactive | inactive | inactive | inactive | inactive | inactive | inactive
24 | CC(C)NCC(O)COc1ccccc1-n1cccc1 (stereo not given) | inactive | 7080 nM (active) | inactive | inactive | inactive | inactive | inactive | inactive | inactive | inactive
25 | NCCO/C=C/[C@H](N)C(=O)O | inactive | inactive | inactive | inactive | inactive | inactive | inactive | inactive | inactive | inactive
26 | O=C(O)c1ccc(NC(=O)[C@H](Cc2ccc(O)cc2)NC(=O)c2ccccc2)cc1 | inactive | inactive | inactive | inactive | inactive | inactive | inactive | inactive | inactive | inactive
27 | O=C(O)[C@H]1C(=CCO)O[C@H]2CC(=O)N12 | inactive | inactive | inactive | inactive | inactive | inactive | inactive | inactive | inactive | inactive
28 | Nc1ncnc2c1ncn2[C@H]1CC[C@@H](CO)O1 | inactive | inactive | inactive | inactive | inactive | inactive | inactive | inactive | inactive | inactive
29 | C=Cc1ccc(S(=O)(=O)O)cc1 | inactive | inactive | inactive | inactive | inactive | inactive | inactive | inactive | inactive | inactive
30 | O=C(O)/C=C/C(=O)Nc1ccc(S(=O)(=O)Nc2nccs2)cc1 | inactive | inactive | inactive | inactive | inactive | inactive | inactive | inactive | inactive | inactive
31 | Cc1cccc(C)c1NC(=O)C1CCCCN1C (stereo not given) | inactive | inactive | inactive | inactive | inactive | inactive | inactive | inactive | inactive | inactive
32 | CC(CC=O)CCCC(C)(C)O (stereo not given) | inactive | inactive | inactive | inactive | inactive | inactive | inactive | inactive | inactive | inactive
33 | CC(C)=CCC/C(C)=C/CC/C(C)=C/CC/C=C(\C)CC/C=C(\C)CCC=C(C)C | inactive | inactive | inactive | inactive | inactive | inactive | inactive | inactive | inactive | inactive
34 | O=C(O)CCC(=O)c1ccc(-c2ccccc2)cc1 | inactive | inactive | inactive | inactive | inactive | inactive | inactive | inactive | inactive | inactive
35 | S=C=Nc1ccc(N=C=S)cc1 | inactive | inactive | inactive | inactive | inactive | inactive | inactive | inactive | inactive | inactive
36 | CCOC(C)OCC | inactive | inactive | inactive | inactive | inactive | inactive | inactive | inactive | inactive | inactive
37 | CCCCCc1ccc(C)cc1O | inactive | 12600 nM (active) | inactive | inactive | inactive | inactive | inactive | inactive | inactive | inactive
38 | CNC(=O)OCc1cccc(COC(=O)NC)n1 | inactive | inactive | inactive | inactive | inactive | inactive | inactive | inactive | inactive | inactive
39 | CC1=CC(=C(c2ccc(N)cc2)c2ccc(N)cc2)C=CC1=N | 891 nM (active) | 5010 nM (active) | 2240 nM (active) | 2240 nM (active) | 2820 nM (active) | 2820 nM (active) | 631 nM (active) | 3980 nM (active) | 1780 nM (active) | 4260 nM (active)
40 | NC(=O)[C@H]1O[C@@H](O)[C@H](O)[C@@H](O)[C@@H]1O | inactive | inactive | inactive | inactive | inactive | inactive | inactive | inactive | inactive | inactive
41 | O=P(O)(O)O | inactive | inactive | inactive | inactive | inactive | inactive | inactive | inactive | inactive | inactive
42 | C=CC(C)(O)CC/C=C(\C)CCC=C(C)C (stereo not given) | inactive | inactive | inactive | inactive | inactive | inactive | inactive | inactive | inactive | inactive
43 | Nc1ncnc2c1ncn2CCOCP(=O)(O)O | inactive | inactive | inactive | inactive | inactive | inactive | inactive | inactive | inactive | inactive
